Compounds without any hit were thinned out: in the full panel of roughly 79,000, 15% have a hit. A number with no mark means an inactive call. Calls of active or inactive are those of the source. Rule as the data show it: active = growth inhibition above about 70%; inactive = the rest.
How the values were obtained:
[1] = NCI Yeast Anticancer Drug Screen. Data for the rad50 strain (AID 155);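 also: 0% = growth of vehicle-only cultures of the same strain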; conditions: S. cerevisiae rad50 strain growth inhibition, stronger effect = higher value
Outline: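 Readout: growth inhibition relative to vehicle-treated cultures. Compound exposure was carried out in a genetically defined yeast strain deficient in DNA damage repair.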

[2] = NCI Yeast Anticancer Drug Screen. Data for the mec2-1 strain (AID 157); conditions: S. cerevisiae mec2-1 strain, stronger effect = higher value
Outline: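 Each compound was tested on mec2-1 yeast, a strain altered in DNA damage repair or cell cycle control. Growth inhibition is reported relative to vehicle.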

[3] = NCI Yeast Anticancer Drug Screen. Data for the sgs1 mgt1 strain (AID 161);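 also: 0% = growth of cultures given vehicle only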; conditions: S. cerevisiae sgs1 mgt1 strain, stronger effect = higher value
Outline: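 Read-out: growth inhibition vs vehicle controls. Cells: mutant yeast strain deficient in DNA damage repair.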

[4] = NCI Yeast Anticancer Drug Screen. Data for the cln2 rad14 strain (AID 165);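 also: 0% = growth equal to vehicle treated cultures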; conditions: S. cerevisiae cln2 rad14 strain, stronger effect = higher value
Outline: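 Test compounds were added to cln2 rad14 yeast cultures; inhibition of growth was then determined by comparison with vehicle treatment.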

[5] = NCI Yeast Anticancer Drug Screen. Data for the bub3 strain (AID 167); conditions: S. cerevisiae bub3 mutant strain, stronger effect = higher value
Outline: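 Readout: yeast growth inhibition, expressed relative to vehicle-only wells. The test organism is a mutant strain from a panel with lesions in DNA repair or checkpoint genes.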

[6] = NCI Yeast Anticancer Drug Screen. Data for the mlh1 rad18 strain (AID 175); conditions: S. cerevisiae mlh1 rad18 strain growth inhibition, stronger effect = higher value
Outline: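 Inhibition values reflect reduced growth of mutant yeast versus vehicle-treated controls following compound exposure; the mutations affect DNA damage repair.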

[7] = at 5.0 µM (retest, dose inferred, filed as 0.5)
[8] = at 50.0 µM (retest, dose inferred, filed as 5.0)

Structure (SMILES) | growth inhibition [1, 7] | growth inhibition [1, 8] | growth inhibition ([1]; at 50.0 µM) | growth inhibition [2, 7] | growth inhibition [2, 8] | growth inhibition ([2]; at 50.0 µM) | growth inhibition [3, 7] | growth inhibition [3, 8] | growth inhibition ([3]; at 50.0 µM) | growth inhibition [4, 7] | growth inhibition [4, 8] | growth inhibition ([4]; at 50.0 µM) | growth inhibition [5, 7] | growth inhibition [5, 8] | growth inhibition ([5]; at 50.0 µM) | growth inhibition [6, 7] | growth inhibition [6, 8] | growth inhibition ([6]; at 50.0 µM)
O=C(O)c1c(Cl)c(Cl)c(Cl)c(Cl)c1-c1c2ccc(=O)cc-2oc2cc(O)ccc12 | 54% | 97% (active) | 86.7% (active) | 45% | 99% (active) | 92% (active) | 61% | 99% (active) | 90.5% (active) | 57% | 98% (active) | 91.2% (active) | 57% | 99% (active) | 90.1% (active) | 67% | 98% (active) | 86.2% (active)
CCNc1ncnc2c1ncn2Cc1ccco1 | -4% | 0% | -1.1% | -3% | 0% | 1.4% | -7% | -3% | 4.8% | 1% | -6% | 71.3% (active) | -2% | 1% | -4.05% | 1% | 1% | -2%
C=C1CC[C@H]2C(C)=CC[C@@H]3[C@H](OC(=O)[C@H]3CN3CCN(c4ccc(C)c([N+](=O)[O-])c4)CC3)[C@@H]12 | 29% | 65% | 69% | 30% | 40% | 66.2% | 52% | 76% (active) | 79.6% (active) | 48% | 60% | 63% | 52% | 71% (active) | 69.8% | 42% | 72% (active) | 47.8%
OC(C1CCCC1=N/N=C1/CCCC1C(O)(C(F)(F)Cl)C(F)(F)Cl)(C(F)(F)Cl)C(F)(F)Cl (configuration not stated) | -2% | 22% | 86.3% (active) | -2% | 25% | 89.3% (active) | -4% | 7% | 90.9% (active) | 1% | 26% | 88.8% (active) | 0% | 11% | 91.8% (active) | -3% | 33% | 92% (active)
Cc1cc2c(cc1O)CC[C@@H]1[C@@H]2CC[C@]2(C)[C@@H](O)CC[C@@H]12 | -29% | -27% | 38.5% | -25% | -16% | 35.2% | -32% | -32% | 68% | -9% | -17% | 50.2% | -42% | -29% | 37.5% | -35% | -22% | 50%
N#Cc1c(-c2ccc(Cl)cc2)c(C#N)c(=O)n(NS(=O)(=O)c2ccccc2)c1S | 51% | 83% (active) | 39.6% | 29% | 78% (active) | 86.2% (active) | 30% | 93% (active) | 81.3% (active) | 46% | 63% | 19.4% | 50% | 88% (active) | 70.8% (active) | 36% | 71% (active) | 77.5% (active)
Cc1c2cc[n+](C)cc2c(COC2OC(CO)C(O)C2O)c2c3ccccc3n(C)c12 (configuration not stated) | 23% | 44% | 65% | 10% | 10% | 23.6% | -12% | 23% | 17.9% | 19% | 24% | 18.1% | 12% | 14% | 28.1% | 13% | 14% | 23.2%
O=C(c1ccccc1)c1ccc(Br)cc1O | -3% | 21% | 57% | -9% | 12% | 21.9% | -4% | 33% | 31.8% | -5% | 9% | 28.1% | -12% | -11% | 38.1% | 1% | 8% | 68.8%
CC(=O)[C@H]1CC[C@H]2[C@@H]3CC[C@H]4C[C@@H](N5CCOCC5)CC[C@]4(C)[C@H]3CC[C@]12C | 54% | 63% | 73.3% (active) | 61% | 76% (active) | 36.5% | 70% (active) | 87% (active) | 83.5% (active) | 52% | 30% | 87.5% (active) | 49% | 81% (active) | 59.5% | 76% (active) | 69% | 74.8% (active)

From PubChem BioAssay (NCI)
